# Data: PubChem BioAssay (NCI)
# The panel holds about 79,000 compounds, 15% with a hit somewhere; the sample as a whole holds those more often. A number with no mark means an inactive call. The source made the active and inactive calls. Rule as the data show it: active = growth inhibition above about 70%; inactive = the rest.
# Tests used:
# [1] = NCI Yeast Anticancer Drug Screen. Data for the wt1 strain (AID 149);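 also: 0% = growth of vehicle-treated wt1 cultures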; settings: S. cerevisiae wt1 strain (SPY 50644) growth inhibition, hits give high values
# Outline: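 Compounds are added to wt1 yeast cultures. Growth is then measured. Inhibition is expressed relative to vehicle-treated controls.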
# [2] = NCI Yeast Anticancer Drug Screen. Data for the rad50EPP+ strain (AID 151);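 also: 0% = growth of vehicle-treated control cultures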; settings: S. cerevisiae rad50 mutant strain, hits give high values
# Outline: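 Exposing the rad50EPP+ strain to each compound, growth was compared with vehicle-only cultures to give inhibition.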
# [3] = NCI Yeast Anticancer Drug Screen. Data for the mgt1 strain (AID 153); settings: S. cerevisiae mgt1 mutant growth inhibition, hits give high values
# Outline: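 Genetically defined yeast (mgt1) treated with compound; inhibition of growth expressed against vehicle-treated controls.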
# [4] = NCI Yeast Anticancer Drug Screen. Data for the rad50 strain (AID 155);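 also: 0% = growth of vehicle-only cultures of the same strain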; settings: S. cerevisiae rad50 strain growth inhibition, hits give high values
# Outline: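 Inhibition values express reduced yeast growth in compound-treated cultures relative to vehicle-treated controls.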
# [5] = NCI Yeast Anticancer Drug Screen. Data for the mec2-1 strain (AID 157); settings: S. cerevisiae mec2-1 strain, hits give high values
# Outline: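 Readout is yeast growth inhibition, normalised to vehicle-treated controls, in the mec2-1 strain exposed to compound.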
# [6] = NCI Yeast Anticancer Drug Screen. Data for the rad14 strain (AID 159);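 also: 0% = growth of vehicle-treated control cultures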; settings: S. cerevisiae rad14 strain growth inhibition, hits give high values
# Outline: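 A mutant yeast strain defective in DNA damage repair is treated with compound; inhibition of its growth is scored against untreated, vehicle-exposed cultures.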
# [7] = NCI Yeast Anticancer Drug Screen. Data for the sgs1 mgt1 strain (AID 161);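 also: 0% = growth of cultures given vehicle only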; settings: S. cerevisiae sgs1 mgt1 strain, hits give high values
# Outline: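 This yeast growth screen uses a strain with defined DNA-repair lesions; compound-treated growth is compared with vehicle-treated growth.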
# [8] = NCI Yeast Anticancer Drug Screen. Data for the CLN2oe strain (AID 163);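 also: 0% = growth of vehicle-only control cultures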; settings: S. cerevisiae CLN2oe strain, hits give high values
# Outline: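 Values reflect how much compound exposure reduced yeast growth, referenced to vehicle-exposed cells. Assay organism is a strain with a defined genetic change affecting cell-cycle control.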
# [9] = NCI Yeast Anticancer Drug Screen. Data for the cln2 rad14 strain (AID 165);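 also: 0% = growth equal to vehicle treated cultures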; settings: S. cerevisiae cln2 rad14 strain, hits give high values
# Outline: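 Relative to vehicle controls, growth inhibition of compound-treated cln2 rad14 yeast was recorded.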
# [10] = NCI Yeast Anticancer Drug Screen. Data for the bub3 strain (AID 167); settings: S. cerevisiae bub3 mutant strain, hits give high values
# Outline: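 Steps: expose the mutant yeast strain to compound; grow alongside vehicle-treated cultures; measure growth; express inhibition against the vehicle cultures.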
# [11] = NCI Yeast Anticancer Drug Screen. Data for the wt2 strain (AID 169);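 also: 0% = growth of vehicle-treated yeast cultures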; settings: S. cerevisiae wt2 strain growth inhibition, hits give high values
# Outline: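 Values express reduction in yeast growth under compound treatment, referenced to vehicle-treated cells.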
# [12] = NCI Yeast Anticancer Drug Screen. Data for the mlh1 strain (AID 171);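 also: 0% = growth of vehicle-treated control cultures of the same strain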; settings: S. cerevisiae mlh1 strain growth inhibition, hits give high values
# Outline: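 Steps: expose the defined-mutant yeast strain to compound; expose a parallel culture to vehicle; measure growth; express compound effect as inhibition relative to the vehicle culture.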
# [13] = NCI Yeast Anticancer Drug Screen. Data for the sgs1 strain (AID 173);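 also: 0% = growth of vehicle-only control cultures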; settings: S. cerevisiae sgs1 mutant, hits give high values
# Outline: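 Treat defined-mutant yeast with compound; measure growth; calculate inhibition relative to vehicle-treated cells.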
# [14] = NCI Yeast Anticancer Drug Screen. Data for the mlh1 rad18 strain (AID 175); settings: S. cerevisiae mlh1 rad18 strain growth inhibition, hits give high values
# Outline: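 Test agents were incubated with a yeast strain of defined genotype (DNA damage repair defect). Inhibition of growth was derived by comparison with vehicle-exposed cultures.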
# [15] = NCI Yeast Anticancer Drug Screen. Data for the rad18 strain (AID 177); settings: S. cerevisiae rad18 mutant growth inhibition, hits give high values
# Outline: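 A genetically defined yeast mutant impaired in DNA damage repair was treated with test compounds, then its growth was measured against cultures receiving vehicle alone.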
# [16] = at 5.0 µM (retest, dose inferred, filed as 0.5)
# [17] = at 50.0 µM (retest, dose inferred, filed as 5.0)
smiles,measurement,setting,value
CCOC(=O)c1sc2[n+](c1C)C(=O)/C(=C/c1cc(OC)c(OC)c(OC)c1)S2,growth inhibition,[1]; at 1.2 µM,3%
same,growth inhibition,[1]; at 3.7 µM,2%
same,growth inhibition,[1]; at 11.0 µM,9%
same,growth inhibition,[1]; at 33.0 µM,56%
same,growth inhibition,[1]; at 100.0 µM,88% (active)
same,growth inhibition,[2]; at 1.2 µM,2%
same,growth inhibition,[2]; at 3.7 µM,6%
same,growth inhibition,[2]; at 11.0 µM,19%
same,growth inhibition,[2]; at 33.0 µM,45%
same,growth inhibition,[2]; at 100.0 µM,76% (active)
same,growth inhibition,[3]; at 1.2 µM,9%
same,growth inhibition,[3]; at 3.7 µM,12%
same,growth inhibition,[3]; at 11.0 µM,54%
same,growth inhibition,[3]; at 33.0 µM,86% (active)
same,growth inhibition,[3]; at 100.0 µM,93% (active)
same,growth inhibition,[4]; at 1.2 µM,9%
same,growth inhibition,[4]; at 3.7 µM,16%
same,growth inhibition,[4]; [16],1%
same,growth inhibition,[4]; at 11.0 µM,18%
same,growth inhibition,[4]; at 33.0 µM,68%
same,growth inhibition,[4]; [17],35%
same,growth inhibition,[4]; at 50.0 µM,41%
same,growth inhibition,[4]; at 100.0 µM,87% (active)
same,growth inhibition,[5]; at 1.2 µM,21%
same,growth inhibition,[5]; at 3.7 µM,18%
same,growth inhibition,[5]; [16],6%
same,growth inhibition,[5]; at 11.0 µM,34%
same,growth inhibition,[5]; at 33.0 µM,76% (active)
same,growth inhibition,[5]; [17],51%
same,growth inhibition,[5]; at 50.0 µM,52.5%
same,growth inhibition,[5]; at 100.0 µM,92% (active)
same,growth inhibition,[6]; at 1.2 µM,12%
same,growth inhibition,[6]; at 3.7 µM,3%
same,growth inhibition,[6]; at 11.0 µM,28%
same,growth inhibition,[6]; at 33.0 µM,77% (active)
same,growth inhibition,[6]; at 100.0 µM,92% (active)
same,growth inhibition,[7]; [16],-4%
same,growth inhibition,[7]; [17],64%
same,growth inhibition,[7]; at 50.0 µM,80.5% (active)
same,growth inhibition,[8]; at 1.2 µM,11%
same,growth inhibition,[8]; at 3.7 µM,5%
same,growth inhibition,[8]; at 11.0 µM,26%
same,growth inhibition,[8]; at 33.0 µM,76% (active)
same,growth inhibition,[8]; at 100.0 µM,83% (active)
same,growth inhibition,[9]; [16],13%
same,growth inhibition,[9]; [17],78% (active)
same,growth inhibition,[9]; at 50.0 µM,55.5%
same,growth inhibition,[10]; at 1.2 µM,12%
same,growth inhibition,[10]; at 3.7 µM,7%
same,growth inhibition,[10]; [16],-10%
same,growth inhibition,[10]; at 11.0 µM,21%
same,growth inhibition,[10]; at 33.0 µM,60%
same,growth inhibition,[10]; [17],12%
same,growth inhibition,[10]; at 50.0 µM,40.9%
same,growth inhibition,[10]; at 100.0 µM,66%
same,growth inhibition,[11]; at 1.2 µM,2%
same,growth inhibition,[11]; at 3.7 µM,3%
same,growth inhibition,[11]; at 11.0 µM,47%
same,growth inhibition,[11]; at 33.0 µM,85% (active)
same,growth inhibition,[11]; at 100.0 µM,95% (active)
same,growth inhibition,[12]; at 1.2 µM,9%
same,growth inhibition,[12]; at 3.7 µM,9%
same,growth inhibition,[12]; at 11.0 µM,36%
same,growth inhibition,[12]; at 33.0 µM,82% (active)
same,growth inhibition,[12]; at 100.0 µM,93% (active)
same,growth inhibition,[13]; at 1.2 µM,17%
same,growth inhibition,[13]; at 3.7 µM,23%
same,growth inhibition,[13]; at 11.0 µM,48%
same,growth inhibition,[13]; at 33.0 µM,90% (active)
same,growth inhibition,[13]; at 100.0 µM,95% (active)
same,growth inhibition,[14]; [16],6%
same,growth inhibition,[14]; [17],60%
same,growth inhibition,[14]; at 50.0 µM,25.1%
same,growth inhibition,[15]; at 1.2 µM,19%
same,growth inhibition,[15]; at 3.7 µM,27%
same,growth inhibition,[15]; at 11.0 µM,40%
same,growth inhibition,[15]; at 33.0 µM,75% (active)
same,growth inhibition,[15]; at 100.0 µM,88% (active)
